This passage reports AC50 and outcome results from PubChem BioAssay (EPA / NIEHS).

Where “and” joins values, the source holds several entries; their conditions need not be identical. Equal values may be shown once. More than one record can exist for a structure, and the calls need not agree. Calls of active or inactive are those of the source. How the source made its calls: active means hit-call score of the fitted dose curve at least 0.9, where 1 is the maximum; inactive means score below 0.9.

Read-out in assay [1]: Interferon-gamma inducible Protein 10 (IP10), CXCL10 (gene 3627)
The assay can be described thus: BSK_BE3C_IP10: BioMAP Diversity Plus: BE3C Assay for Interferon-gamma inducible Protein 10 (IP10) Biomarker Activity (AID 2283034). The conditions noted are these: primary human bronchial epithelial cells; actives raise or lower the signal. The method, boiled down:
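Primary human bronchial epithelial cells, with IP-10 measured by ELISA 24 hours after chemical dosing. Bidirectional fit against DMSO; cytotoxicity checked by SRB total protein staining in parallel cultures.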

Read-out in assay [2]: Monokine induced gamma interferon (MIG), CXCL9 (gene 4283)
The assay can be described thus: BSK_BE3C_MIG: BioMAP Diversity Plus: BE3C Assay for Monokine induced gamma interferon (MIG) Biomarker Activity (AID 2283035). Conditions: primary human bronchial epithelial cells; actives raise or lower the signal. The method, boiled down: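 Primary human bronchial epithelial cells treated for 24 h; MIG levels measured by ELISA, fitted bidirectionally versus DMSO. Parallel SRB total-protein staining assessed cytotoxicity.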

Read-out in assay [3]: Transforming growth factor beta 1 (TGFb1), TGFB1 (gene 7040)
The assay can be described thus: BSK_BE3C_TGFb1: BioMAP Diversity Plus: BE3C Assay for Transforming growth factor beta 1 (TGFb1) Biomarker Activity (AID 2283036). The conditions noted are these: primary human bronchial epithelial cells; actives raise or lower the signal. The gist of the method: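 Primary human bronchial epithelial cells dosed with chemical; TGF-b1 measured by ELISA 24 h after dosing. Bidirectional curve fitting against DMSO negative control; SRB total-protein staining in parallel cultures gauged cytotoxicity.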

Read-out in assay [4]: Plasminogen activator inhibitor-1 (PAI1), SERPINE1 (gene 5054)
The assay can be described thus: BSK_BE3C_PAI1: BioMAP Diversity Plus: BE3C Assay for Plasminogen activator inhibitor-1 (PAI1) Biomarker Activity (AID 2283037). The conditions noted are these: primary human bronchial epithelial cells; actives raise or lower the signal. The gist of the method:
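Primary human bronchial epithelial cells (BE3C system) exposed 24 h; PAI-1 quantified by ELISA. Parallel sulforhodamine B staining of total protein flags cytotoxicity. Bidirectional fit versus DMSO.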

Read-out in assay [5]: urokinase plasminogen activator (uPA), PLAU (gene 5328)
The assay can be described thus: BSK_BE3C_uPA: BioMAP Diversity Plus: BE3C Assay for urokinase plasminogen activator (uPA) Biomarker Activity (AID 2283038).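 On outcome: uPA protein level quantified by ELISA in cell cultures; uPA read one day after compound addition.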 The conditions noted are these: primary human bronchial epithelial cells; actives raise or lower the signal. The gist of the method:
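Primary human bronchial epithelial cells, uPA measured by ELISA 24 h after dosing. Bidirectional change relative to DMSO; cytotoxicity checked in parallel cultures by sulforhodamine B total-protein staining.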

Read-out in assay [6]: Urokinase-type plasminogen activator receptor (uPAR), PLAUR (gene 5329)
The assay can be described thus: BSK_BE3C_uPAR: BioMAP Diversity Plus: BE3C Assay for Urokinase-type plasminogen activator receptor (uPAR) Biomarker Activity (AID 2283039).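 On outcome: cells exposed to compound for one day before measurement.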 Conditions: primary human bronchial epithelial cells; actives raise or lower the signal. The method, boiled down: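 Primary human bronchial epithelial cells dosed for 24 h; uPAR quantified by ELISA with bidirectional fitting against DMSO. Overt cytotoxicity assessed in parallel cultures by SRB total-protein staining (0.1% SRB, 560 nm).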

Read-out in assay [7]: Interleukin-6 (IL6), IL6 (gene 3569)
The assay can be described thus: BSK_CASM3C_IL6: BioMAP Diversity Plus: CASM3C Assay for Interleukin-6 (IL6) Biomarker Activity for (AID 2283040). The conditions noted are these: primary human coronary artery smooth muscle cells; actives raise or lower the signal.

Read-out in assay [8]: Tissue plasminogen activator (tPA), PLAT (gene 5327)
The assay can be described thus: BSK_BE3C_tPA: BioMAP Diversity Plus: BE3C Assay for Tissue plasminogen activator (tPA) Biomarker Activity (AID 2283041).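 On outcome: tPA level quantified by ELISA one day after compound addition.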 Conditions: primary human bronchial epithelial cells; actives raise or lower the signal. The gist of the method:
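Primary human bronchial epithelial cells in the BE3C system, exposed to compound for 24 h. tPA was quantified by ELISA; DMSO served as baseline, with gain or loss of signal fitted. Cytotoxicity checked in parallel cultures by SRB total-protein staining.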

Read-out in assay [9]: Interleukin-8 (IL8), CXCL8 (gene 3576)
The assay can be described thus: BSK_CASM3C_IL8: BioMAP Diversity Plus: CASM3C Assay for Interleukin-8 (IL8) Biomarker Activity (AID 2283042).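 Further: IL-8 protein level quantified by ELISA.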 The conditions noted are these: primary human coronary artery smooth muscle cells; actives raise or lower the signal.

Read-out in assay [10]: Human Leukocyte Antigen - DR isotype (HLADR), HLA-DRA (gene 3122)
The assay can be described thus: BSK_CASM3C_HLADR: BioMAP Diversity Plus: CASM3C Assay for Human Leukocyte Antigen - DR isotype (HLADR) Biomarker Activity (AID 2283043).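 Further: cell-surface HLA-DR protein level quantified by ELISA.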 Conditions: primary human coronary artery smooth muscle cells; actives raise or lower the signal.

For the compound `CCCCNc1ccc(NCCCC)c2c1C(=O)c1ccccc1C2=O`, the AC50 is 4.33 µM (active) in assay [1], 5 µM (active) in [3], 5 µM (active) in assay [5] and 6.83 µM (active) in [6]. The outcome in [2], in [4], in assay [7], in [8], in assay [9] and in [10] was inactive.
Consider `c1ccc(-c2ccccn2)nc1`, for which the outcome in assay [1], in assay [2], in [3], in assay [4], in [5] and in assay [6] was inactive. Further, the outcome in assay [7], in assay [8], in [9] and in assay [10] was inactive.
For `CCCCCCCCc1ccc(Nc2ccc(CCCCCCCC)cc2)cc1`, the result in [1], in assay [2], in [3], in assay [4], in assay [5] and in assay [6] was inactive. Moreover, the result in [7], in assay [8], in assay [9] and in [10] was inactive.
With `C#CC1(O)CC[C@H]2[C@@H]3CCC4=CCCC[C@@H]4[C@H]3CC[C@@]21C` (some centres not stated), the AC50 is 34.8 µM (active) in [1]; 36 µM (active) in [2]; 20 µM (active) in assay [5]; 20 µM (active) in assay [6]; 6.06 µM (active) in assay [7]; 32.8 µM (active) in assay [9]. In assay [10], the half-maximal activity concentration (AC50) was 34.8 µM (active). Moreover, the outcome in assay [3], in assay [4] and in assay [8] was inactive.
On to `CC(C)C(=O)C(C)C`, for which the result in assay [1], in [2], in [3], in assay [4], in [5] and in assay [6] was inactive. Besides, the result in assay [7], in [8], in assay [9] and in assay [10] was inactive.
With `CCOC(=O)c1ccccc1C(=C1C=C(Br)C(=O)C(Br)=C1)c1cc(Br)c(O)c(Br)c1`, the AC50 in assay [1] was 3.73 µM (active) and 3.06 µM (active); in [2] it was 5.86 µM (active) and 5.17 µM (active); in assay [4], 2.48 µM (active); in assay [5], 3.81 µM (active) and 4.21 µM (active); in assay [6], 7.89 µM (active) and 4.27 µM (active); in [8] it was 2.55 µM (active) and 2.71 µM (active). In addition, the outcome in assay [7], in assay [9] and in [10] was inactive.
For `CCO[Si](CCCN=C=O)(OCC)OCC`, the result in [1], in [2], in assay [3], in [4], in [5] and in assay [6] was inactive. The outcome in assay [7], in assay [8], in [9] and in assay [10] was inactive.
`O=C(Nc1ccccc1SSc1ccccc1NC(=O)c1ccccc1)c1ccccc1`: the concentration at half-maximal activity (AC50) is 1.03 µM (active) in assay [1] and 5.29 µM (active) in [10]. The result in [2], in assay [3], in assay [4], in [5], in assay [6] and in assay [7] was inactive. The result in assay [8] and in assay [9] was inactive.
Turning to `Nc1ccc(N)c(Cl)c1`, the result in assay [1], in assay [2], in [5], in assay [7], in assay [8] and in [9] was inactive. For the same compound, the result in assay [10] was inactive. Also, the AC50 in assay [4] was 3.32 µM (active) and 2.4 µM (active); in assay [6], 11.1 µM (active) and 4.19 µM (active).
Turning to `COCc1c(C(C)C)nc(C(C)C)c(/C=C/[C@@H](O)C[C@@H](O)CC(=O)O)c1-c1ccc(F)cc1`, the result in assay [1], in assay [2], in assay [3], in [4], in assay [5] and in assay [6] was inactive. Further, the result in assay [7], in assay [8] and in assay [10] was inactive. The AC50 in assay [9] is 0.0375 µM (active).
Turning to `N#[N+]c1ccc2c(S(=O)(=O)[O-])cccc2c1O`, the outcome in [1], in assay [2], in assay [3], in assay [4], in assay [5] and in assay [6] was inactive. The outcome in [7], in assay [8], in assay [9] and in [10] was inactive.
As to `CCCCCCCCCCCCCCCC[N+](C)(C)CC`, the AC50 is 2.19 µM (active) in assay [1]; 9.57 µM (active) in [2]; 0.599 µM (active) in [3]; 10.4 µM (active) in assay [4]; 2.25 µM (active) in [5]; 2.08 µM (active) in assay [6]. Further, the AC50 was 4.5 µM (active) in assay [7], 797 nM (active) in assay [8], 5.98 µM (active) in assay [9] and 2.97 µM (active) in assay [10].
For the compound `CCCCC(CC)COCC1CO1` (configuration not stated), the outcome in assay [1], in [2], in assay [4], in assay [5], in assay [6] and in assay [7] was inactive. The outcome in assay [8], in [9] and in assay [10] was inactive.
Consider `C=CCOCC(O)CCl` (configuration not stated), for which the outcome in [1], in assay [2], in assay [3], in assay [4], in [5] and in [6] was inactive. For the same compound, the outcome in [7], in [8], in assay [9] and in assay [10] was inactive.
As for `CO[Si](OC)(OC)c1ccccc1`, the outcome in assay [1], in assay [2], in assay [4], in assay [5], in assay [6] and in [7] was inactive. In addition, the outcome in assay [8], in assay [9] and in assay [10] was inactive. For the same compound, the AC50 in assay [10] is 3.86 µM (active).
As to `C=CCOc1c(Br)cc(Br)cc1Br`, the AC50 in assay [1] was 30.9 µM (active); in assay [3] it was 6.57 µM (active); in assay [4] it was 20 µM (active); in assay [5] it was 20 µM (active); in assay [6] it was 25.2 µM (active); in assay [7], 27.5 µM (active). For the same compound, the AC50 is 8880 nM (active) in assay [8], 27.1 µM (active) in [9] and 26.8 µM (active) in assay [10]. In addition, the outcome in assay [2] was inactive.
In the case of `CCOc1nc(F)cc2nc(S(=O)(=O)Nc3c(Cl)cccc3C(=O)OC)nn12`, the outcome in assay [1], in [2], in assay [3], in [4], in [5] and in [6] was inactive. The result in [7], in assay [8], in assay [9] and in [10] was inactive.
In the case of `C/C=C\C/C=C/CCCCCCCCOC(C)=O`, the AC50 in [1] and in [10] was 20 µM (active) in each case. Moreover, the outcome in [2], in [3], in assay [4], in assay [5], in [6] and in [7] was inactive. Moreover, the outcome in assay [8] and in assay [9] was inactive.
